Experimental data published in PubChem BioAssay.
Active and inactive are the calls of the source. Unless noted, how the calls were made is not given here.

Experiments:
[1] = compound effects on lung adenocarcinoma cell viability – A549, calcein-AM fluorescence, 48 h, basal, profiling panel (AID 1162); conditions: higher = more signal; further: test concentration not given here
[2] = compound effects on differentiated 3T3-L1 adipocyte viability – cell-based, 3T3-L1 adipocytes, calcein-AM fluorescence, 48 h, basal, profiling panel (AID 1163); conditions: 3T3-L1 adipocytes viability, higher = more signal; further: test concentration not given here
[3] = compound effects on hepatocellular carcinoma cell viability – HepG2, calcein-AM fluorescence, 48 h, basal, profiling panel (AID 1164); conditions: higher = more signal; further: test concentration not given here
[4] = compound effects on multiple myeloma cell viability – MM1S, calcein-AM fluorescence, 48 h, basal, profiling panel (AID 1165); conditions: higher = more signal; further: test concentration not given here
[5] = calcein-AM signal in unstimulated myeloma cells – cell-based, calcein-AM fluorescence, 48 h, PK04 Diversity Set, profiling panel (AID 1166); conditions: RPMI8226 myeloma viability, higher = more signal;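 further: cells grown under basal conditions without added stimulus; test concentration not given here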
[6] = JC-1 mitochondrial signal, unstimulated HepG2 cells – cell-based, JC-1 fluorescence, 24 h, 100 nL compound, profiling panel (AID 1167); conditions: HepG2 mitochondrial potential, higher = more signal; further: test concentration not given here
[7] = JC-1 mitochondrial signal, unstimulated adipocytes – cell-based, JC-1 fluorescence, 3T3-L1 adipocytes, 24 h, 100 nL compound, profiling panel (AID 1168); conditions: JC-1 mitochondrial fluorescence, higher = more signal, called active from +8 up or from −8 down; further: test concentration not given here
[8] = JC-1 mitochondrial signal, unstimulated myeloma cells – cell-based, JC-1 fluorescence, RPMI8226, 24 h, 100 nL compound, profiling panel (AID 1169); conditions: JC-1 mitochondrial potential fluorescence, higher = more signal; further: test concentration not given here
[9] = JC-1 mitochondrial signal, unstimulated MM1S myeloma – cell-based, JC-1 fluorescence, 24 h, 100 nL compound, profiling panel (AID 1170); conditions: MM1S mitochondrial potential, higher = more signal; further: test concentration not given here
[10] = resazurin metabolic signal in A549 cells – cell-based, resazurin fluorescence, 24 h, PK04 Diversity Set, profiling panel (AID 1171); conditions: A549 viability, higher = more signal, called active from +8 up or from −8 down; further: test concentration not given here
[11] = resazurin metabolic signal in HepG2 cells – cell-based, resazurin fluorescence, 24 h, PK04 Diversity Set, profiling panel (AID 1172); conditions: HepG2 viability, higher = more signal; further: test concentration not given here
[12] = budding yeast growth changes without added modifier – OD600, strain BY4716, 24 h, basal condition, primary screen (AID 1173); conditions: S. cerevisiae BY4716 growth, OD600, 24 h; higher = more signal, called active from +8 up or from −8 down
[13] = viability profiling in MM1S myeloma cells – cell-based, resazurin fluorescence, basal, 24 h, PK04 Diversity Set, profiling panel (AID 1174); conditions: higher = more signal, called active from +8 up or from −8 down; further: test concentration not given here
[14] = biological target: Dihydroorotate dehydrogenase (quinone), mitochondrial (Plasmodium falciparum (isolate 3D7)) (UniProt Q08210); experiment: inhibition of P. falciparum DHODH – biochemical, C-terminal His tag, absorbance 600 nm, primary screen (AID 1175); conditions: PfDHODH enzyme, DCIP absorbance 600 nm; higher = more signal, called active from +8 up or from −8 down;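 further: recombinant parasite enzyme with a five histidine tag at its C terminus; test concentration not given here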
Chain of Dihydroorotate dehydrogenase (quinone), mitochondrial (Plasmodium falciparum (isolate 3D7)) (Q08210 whole entry, looked up): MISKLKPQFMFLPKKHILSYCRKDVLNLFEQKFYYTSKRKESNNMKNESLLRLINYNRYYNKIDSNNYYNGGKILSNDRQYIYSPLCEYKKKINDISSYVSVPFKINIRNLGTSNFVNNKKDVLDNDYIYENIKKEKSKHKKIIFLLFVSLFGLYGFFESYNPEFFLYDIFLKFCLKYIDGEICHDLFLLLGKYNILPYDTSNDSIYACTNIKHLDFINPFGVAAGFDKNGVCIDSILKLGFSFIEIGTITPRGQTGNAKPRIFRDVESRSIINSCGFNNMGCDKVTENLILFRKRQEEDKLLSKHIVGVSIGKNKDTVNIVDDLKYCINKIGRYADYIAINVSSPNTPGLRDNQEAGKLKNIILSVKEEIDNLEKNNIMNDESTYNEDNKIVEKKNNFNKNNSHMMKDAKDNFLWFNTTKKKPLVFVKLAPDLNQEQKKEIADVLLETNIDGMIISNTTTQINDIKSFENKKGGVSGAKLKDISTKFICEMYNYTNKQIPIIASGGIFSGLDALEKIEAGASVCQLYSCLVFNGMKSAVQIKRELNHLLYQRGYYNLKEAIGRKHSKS

[15] = inhibition of PAO1 biofilm formation – strain PAO1, LB-PBS medium, absorbance 600 nm, primary screen (AID 1176); further: test concentration not given here; conditions: P. aeruginosa PAO1 growth/biofilm, A600, 12 h; higher = more signal
[16] = growth modulation of vineyard yeast isolate – strain RM11-1a, OD600, basal, 24 h, primary screen (AID 1177);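 further: cultures grown under basal conditions with no added stressor; test concentration not given here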; conditions: S. cerevisiae RM11-1a growth, OD600, 24 h; higher = more signal, called active from +8 up or from −8 down
[17] = growth of efflux-deficient E. coli DRC39 – strain DRC39, OD650, 24 h, E. coli filamentation inducers, primary screen (AID 1178);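 further: growth measured as culture turbidity by optical density at 650 nm; test concentration not given here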; conditions: E. coli DRC39 acrAB, higher = more signal, called active from +8 up or from −8 down
[18] = growth of efflux-deficient E. coli DRC39 – strain DRC39, OD650, 48 h, E. coli filamentation inducers, primary screen (AID 1179);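 further: screen aims at cell division blockers that make cells filament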; conditions: E. coli DRC39 delta-acrAB growth, higher = more signal, called active from +8 up or from −8 down
[19] = viability profiling in RPMI8226 myeloma cells – cell-based, resazurin fluorescence, basal, 24 h, PK04 Diversity Set, profiling panel (AID 1180); conditions: higher = more signal;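 further: RPMI8826 multiple myeloma cell line at 5000 cells per well; test concentration not given here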
[20] = biological target: E3 ubiquitin-protein ligase XIAP (Homo sapiens) (UniProt P98170); experiment: small molecules binding XIAP protein – biophysical, small-molecule microarray, fluorescence 635 nm, primary screen (AID 1181); conditions: higher = more signal;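 further: score merges 667 nm emission and signal to noise over triplicate slides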
Chain of E3 ubiquitin-protein ligase XIAP (Homo sapiens) (P98170 whole entry, looked up): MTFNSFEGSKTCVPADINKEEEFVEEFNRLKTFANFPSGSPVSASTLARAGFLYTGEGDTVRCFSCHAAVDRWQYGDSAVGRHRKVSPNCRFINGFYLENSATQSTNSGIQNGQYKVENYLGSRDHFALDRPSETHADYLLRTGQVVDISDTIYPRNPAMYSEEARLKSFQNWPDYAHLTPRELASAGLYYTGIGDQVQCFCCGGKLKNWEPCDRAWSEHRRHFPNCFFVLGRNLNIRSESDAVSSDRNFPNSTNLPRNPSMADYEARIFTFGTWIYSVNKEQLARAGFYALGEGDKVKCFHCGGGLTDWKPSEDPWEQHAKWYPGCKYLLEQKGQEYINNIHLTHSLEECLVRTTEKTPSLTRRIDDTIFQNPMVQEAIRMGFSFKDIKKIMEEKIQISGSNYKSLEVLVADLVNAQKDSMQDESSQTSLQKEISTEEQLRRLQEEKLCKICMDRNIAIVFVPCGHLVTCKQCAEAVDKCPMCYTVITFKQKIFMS

SMILES	z-score [1]	z-score [2]	z-score [3]	z-score [4]	z-score [5]	z-score [6]	z-score [7]	z-score [8]	z-score [9]	z-score [10]	z-score [11]	z-score [12]	z-score [13]	composite z-score [14]	z-score [15]	z-score [16]	z-score [17]	z-score [18]	z-score [19]	composite z-score [20]
COCCOC(=O)N1C(=O)[C@@]2(c3cc(C#CCNC(N)=O)ccc31)[C@H](C(=O)N1CCCCCCC1)[C@H]1C(=O)O[C@H](c3ccccc3)[C@H](c3ccccc3)N1[C@@H]2c1ccc(OCCO)cc1	0.626	0.636	1.46	0.246	1.01	-1.47	-2.15 (inactive)	-0.764	-1.75	-0.619 (inactive)	-0.178	0.971 (inactive)	-0.237 (inactive)	-0.0134 (inactive)	2.73 (inactive)	1.59 (inactive)	-0.0272 (inactive)	0.531 (inactive)	0.176	0.0471
COC(=O)C(CC#Cc1ccc2c(c1)[C@]1(C(=O)N2)[C@H](c2ccc(OCCO)cc2)N2[C@H](c3ccccc3)[C@H](c3ccccc3)OC(=O)[C@H]2[C@@H]1C(=O)O)C(=O)OC	1.88	-0.0521	1.45	0.47	-0.247	-0.0694	0.222 (inactive)	-0.336	0.132	0.179 (inactive)	0.669	0.156 (inactive)	1.09 (inactive)	-16.3 (active)	2.28 (inactive)	1.48 (inactive)	1.29 (inactive)	1.33 (inactive)	0.749	-0.194
O=C1O[C@H](c2ccccc2)[C@H](c2ccccc2)N2[C@H]1[C@@H](C(=O)NC[C@H](O)c1ccccc1)[C@]1(C(=O)Nc3ccccc31)[C@H]2c1ccccc1OCCO	-1.78	0.559	-5.16	-3.38	-4.61	-2.92	2.95 (inactive)	-1.15	-2.19	-3.12 (inactive)	-2.69	-0.251 (inactive)	-9.21 (active)	-0.719 (inactive)	3.02 (inactive)	1.75 (inactive)	0.346 (inactive)	0.784 (inactive)	-7.33	0.189
CC1CC/C=C\[C@H]2OC34C=CCN(c5ccc(Cl)cc5)C(=O)[C@H]3N(C(CO)C(C)C)C(=O)[C@]4(C)C2C(=O)O1 (stereo not given in full)	0.109	-1.06	0.453	0.955	-0.105	-0.174	-0.21 (inactive)	-0.362	0.00224	-0.392 (inactive)	-0.328	-0.432 (inactive)	0.0849 (inactive)	-2.37 (inactive)	0.109 (inactive)	-0.245 (inactive)	-0.163 (inactive)	0.129 (inactive)	0.399	0.0808
CCCC[C@H]1OB(O)C[C@H]2C1=C(COc1ccccc1)Cn1c(=O)n(-c3ccccc3)c(=O)n12	-0.428	0.75	-0.561	-0.206	-1.28	-2.12	0.16 (inactive)	0.268	-0.958	-0.412 (inactive)	-0.0243	-6.02 (inactive)	-0.0638 (inactive)	-2.51 (inactive)	0.294 (inactive)	0.458 (inactive)	0.232 (inactive)	0.0306 (inactive)	-0.0851	-0.327
CC(C)CCC[C@@H](C)[C@H]1CC[C@@]2(C)C3=C(CC[C@]12C)[C@@]1(C)CC[C@H](OC(=O)C(C)(C)C)C(C)(C)C1CC3 (stereo not given in full)	2.49	1.66	1.12	0.933	-0.129	1.15	0.39 (inactive)	0.363	-1.44	0.221 (inactive)	0.411	-0.743 (inactive)	0.0609 (inactive)	-2.48 (inactive)	1.65 (inactive)	-4.69 (inactive)	1.41 (inactive)	-0.805 (inactive)	0.662	0.0356
COCCCNC(=O)[C@@]1(C)c2ccccc2C(=O)N(c2ccc(C)cn2)[C@H]1c1ccc(CO)cc1	-0.255	-1.13	-0.956	-0.0048	-0.857	-0.587	0.285 (inactive)	0.054	-0.295	0.999 (inactive)	0.361	-0.156 (inactive)	-0.321 (inactive)	0.0772 (inactive)	0.112 (inactive)	-0.795 (inactive)	-0.0985 (inactive)	-0.087 (inactive)	0.157	0.286
COCCOC(=O)N1C(=O)[C@@]2(c3cc(C#CC4(O)CCCCCC4)ccc31)[C@H](C(=O)N1CCN(c3ncccn3)CC1)[C@H]1C(=O)O[C@H](c3ccccc3)[C@H](c3ccccc3)N1[C@@H]2c1ccc(O)cc1	1.09	0.146	0.871	-1.12	-0.372	-0.641	0.799 (inactive)	-0.57	0.532	0.445 (inactive)	-0.597	1.04 (inactive)	-0.0906 (inactive)	0.59 (inactive)	0.545 (inactive)	2.1 (inactive)	-0.19 (inactive)	0.37 (inactive)	0.74	-0.177
CC1=C2[C@@H](CCc3ccccc3)OB(O)C[C@@H]2[C@@H]2C(=O)C=CC(=O)[C@@H]2C1	-0.223	0.36	-0.63	-3.38	-3.64	-3.63	-1.5 (inactive)	-1.12	-2.78	-0.247 (inactive)	-0.548	-17.6 (active)	-1.06 (inactive)	-3.6 (inactive)	0.589 (inactive)	-0.055 (inactive)	-0.367 (inactive)	-0.0244 (inactive)	-1.13	0.0325
NC(=O)NCC#Cc1ccc2c(c1)[C@]1(C(=O)N2)[C@H](c2ccc(OCCO)cc2)N2[C@H](c3ccccc3)[C@H](c3ccccc3)OC(=O)[C@H]2[C@@H]1C(=O)N1CCN(c2ncccn2)CC1	0.947	0.212	0.674	-0.167	0.62	-1.45	0.721 (inactive)	-0.726	-0.669	1.1 (inactive)	0.21	1.04 (inactive)	0.963 (inactive)	-0.858 (inactive)	2.71 (inactive)	2.58 (inactive)	0.665 (inactive)	0.773 (inactive)	1.79	-0.149
[N-]=[N+]=NCc1ccccc1C[C@@]1(C(=O)NCCN2CCOCC2)N=C(c2ccc(OCCCO)cc2)O[C@@H]1c1ccccc1CN=[N+]=[N-]	-0.628	0.671	-0.399	-2.59	-2.77	0.787	0.0123 (inactive)	-1.06	-0.797	-1.13 (inactive)	-0.709	0.326 (inactive)	-0.982 (inactive)	1.06 (inactive)	1.13 (inactive)	1.15 (inactive)	0.585 (inactive)	0.239 (inactive)	-0.971	0.0905
COc1cccc(C)c1NC(=O)O[C@H]1[C@H](OC(=O)Nc2ccccc2)[C@H](OC(=O)Nc2ccccc2)[C@@H](OC)O[C@@H]1CO	-1.09	0.93	-1.1	-2.53	-2.81	0.321	0.306 (inactive)	-1.1	0.268	-2.57 (inactive)	-1.22	0.803 (inactive)	-2.2 (inactive)	0.111 (inactive)	0.565 (inactive)	0.673 (inactive)	0.462 (inactive)	-0.358 (inactive)	-1.65	0.0744
O=C(Nc1cc(Br)ccc1C(=O)NCc1cccc(O)c1)c1ccccc1	-1.71	-0.318	-2.25	-3.11	-2.49	0.386	5.49 (inactive)	-0.226	-1.12	-0.326 (inactive)	-1.11	-0.887 (inactive)	-0.407 (inactive)	0.591 (inactive)	0.034 (inactive)	0.659 (inactive)	1.45 (inactive)	1.06 (inactive)	-0.565	0.41
C=CCOc1ccc([C@@H]2CC=C(C(=O)OCC)[C@H](c3cccc(Br)c3)N2S(=O)(=O)c2ccc(C)cc2)cc1	0.954	0.261	-0.508	0.394	-0.455	4.43	0.392 (inactive)	-0.957	-0.0677	-0.924 (inactive)	-0.696	0.465 (inactive)	0.262 (inactive)	-1.92 (inactive)	0.285 (inactive)	-0.897 (inactive)	-0.273 (inactive)	1.05 (inactive)	-0.155	-0.258
O=C1NC(=O)C2C1C=CC(C(O)c1ccc(-c3ccccc3)s1)N2Nc1ccccn1 (stereo not given)	-0.275	-0.456	-0.538	-0.0747	-0.642	-1.85	-0.544 (inactive)	-0.115	-0.371	-0.842 (inactive)	-1.04	1.14 (inactive)	-1.12 (inactive)	1.24 (inactive)	1.23 (inactive)	0.347 (inactive)	0.547 (inactive)	0.193 (inactive)	-1.17	0.549
OCc1ccc(-c2cc[n+](Cc3cccc(OC(F)(F)F)c3)cc2)cc1	-1.19	0.983	-0.52	0.47	-0.483	-0.628	0.296 (inactive)	-0.672	-0.704	-0.395 (inactive)	-0.0785	-0.615 (inactive)	-0.297 (inactive)	-5.09 (inactive)	0.282 (inactive)	-0.327 (inactive)	0.188 (inactive)	0.147 (inactive)	-0.784	0.222
COCC(=C=CC[C@@H](O)c1ccccc1OCCO)C[C@@H](O)c1ccccn1	0.0929	0.158	-0.0698	-0.591	0.211	-0.95	-0.99 (inactive)	0.0537	-0.952	-0.709 (inactive)	-0.415	-1.42 (inactive)	-0.249 (inactive)	-10.8 (active)	0.354 (inactive)	-0.572 (inactive)	-0.268 (inactive)	-0.268 (inactive)	-0.348	-0.0541
